# Laboratory results published in PubChem BioAssay.
# Activity calls are given as the source filed them. Unless noted, no rule for the calls is given here.
# What was measured:
# [1] = A549 cell viability effects, profiling panel, calcein-AM fluorescence, 48 h, basal (AID 1162); conditions: higher = more signal; also: test concentration not given here
# [2] = adipocyte viability effects, profiling panel, cell-based, 3T3-L1 adipocytes, calcein-AM fluorescence, 48 h, basal (AID 1163); conditions: 3T3-L1 adipocytes viability, higher = more signal; also: test concentration not given here
# [3] = HepG2 cell viability effects, profiling panel, calcein-AM fluorescence, 48 h, basal (AID 1164); conditions: higher = more signal; also: test concentration not given here
# [4] = MM1S cell viability effects, profiling panel, calcein-AM fluorescence, 48 h, basal (AID 1165); conditions: higher = more signal;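 also: viability of MM1S multiple myeloma cells under basal unstimulated conditions; test concentration not given here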
# [5] = basal RPMI8226 viability, no added stimulus, profiling panel, cell-based, calcein-AM fluorescence, 48 h, PK04 Diversity Set (AID 1166); conditions: RPMI8226 myeloma viability, higher = more signal;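 also: cells grown under basal conditions without added stimulus; test concentration not given here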
# [6] = basal HepG2 mitochondrial membrane potential changes, profiling panel, cell-based, JC-1 fluorescence, 24 h, 100 nL compound (AID 1167); conditions: higher = more signal; also: test concentration not given here
# [7] = basal 3T3-L1 adipocyte mitochondrial potential changes, profiling panel, cell-based, JC-1 fluorescence, 3T3-L1 adipocytes, 24 h, 100 nL compound (AID 1168); conditions: JC-1 mitochondrial fluorescence, higher = more signal, called active from +8 up or from −8 down; also: test concentration not given here
# [8] = basal RPMI8226 mitochondrial membrane potential changes, profiling panel, cell-based, JC-1 fluorescence, 24 h, 100 nL compound (AID 1169); conditions: RPMI8226 myeloma, JC-1 mitochondrial potential fluorescence, higher = more signal; also: test concentration not given here
# [9] = basal MM1S mitochondrial membrane potential changes, profiling panel, cell-based, JC-1 fluorescence, 24 h, 100 nL compound (AID 1170); conditions: higher = more signal; also: test concentration not given here
# [10] = A549 lung cancer cell viability effects, profiling panel, resazurin fluorescence, 24 h, PK04 Diversity Set (AID 1171); conditions: higher = more signal, called active from +8 up or from −8 down; also: test concentration not given here
# [11] = HepG2 liver cancer cell viability effects, profiling panel, resazurin fluorescence, 24 h, PK04 Diversity Set (AID 1172); conditions: higher = more signal; also: test concentration not given here
# [12] = basal S. cerevisiae growth modulation, no modifier, primary screen, OD600, strain BY4716, 24 h, basal condition (AID 1173); conditions: OD600, 24 h, higher = more signal, called active from +8 up or from −8 down
# [13] = MM1S myeloma cell viability, profiling panel, resazurin fluorescence, basal, 24 h, PK04 Diversity Set (AID 1174); conditions: higher = more signal, called active from +8 up or from −8 down;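 also: MM1S multiple myeloma cell line; test concentration not given here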
# [14] = target: Dihydroorotate dehydrogenase (quinone), mitochondrial (Plasmodium falciparum (isolate 3D7)) (UniProt Q08210); experiment: PfDHODH enzyme inhibitors, primary screen, biochemical, C-terminal His tag, absorbance 600 nm (AID 1175); conditions: DCIP absorbance 600 nm, higher = more signal, called active from +8 up or from −8 down;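 also: recombinant parasite enzyme with a five histidine tag at its C terminus; test concentration not given here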
# Chain of Dihydroorotate dehydrogenase (quinone), mitochondrial (Plasmodium falciparum (isolate 3D7)) (Q08210 whole entry, looked up): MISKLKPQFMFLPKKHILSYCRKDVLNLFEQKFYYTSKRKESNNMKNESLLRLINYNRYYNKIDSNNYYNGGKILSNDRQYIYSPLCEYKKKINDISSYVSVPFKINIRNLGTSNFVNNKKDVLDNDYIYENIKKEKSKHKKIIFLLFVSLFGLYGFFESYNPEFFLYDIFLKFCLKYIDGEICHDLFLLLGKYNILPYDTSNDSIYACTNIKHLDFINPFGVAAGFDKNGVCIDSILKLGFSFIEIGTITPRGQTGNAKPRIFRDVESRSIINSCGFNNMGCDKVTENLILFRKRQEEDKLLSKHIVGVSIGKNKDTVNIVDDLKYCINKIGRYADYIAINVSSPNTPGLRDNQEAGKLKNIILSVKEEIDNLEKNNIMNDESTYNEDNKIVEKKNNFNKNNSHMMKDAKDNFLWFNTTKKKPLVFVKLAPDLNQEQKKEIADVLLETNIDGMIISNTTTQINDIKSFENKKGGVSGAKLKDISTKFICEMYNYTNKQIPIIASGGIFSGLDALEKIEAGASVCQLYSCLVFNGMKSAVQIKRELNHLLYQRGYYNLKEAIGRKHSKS
# [15] = P. aeruginosa biofilm formation inhibitors, primary screen, strain PAO1, LB-PBS medium, absorbance 600 nm (AID 1176); also: test concentration not given here; conditions: P. aeruginosa PAO1 growth/biofilm, A600, 12 h; higher = more signal
# [16] = S. cerevisiae RM11-1a growth modifiers, primary screen, strain RM11-1a, OD600, basal, 24 h (AID 1177); conditions: OD600, 24 h, higher = more signal, called active from +8 up or from −8 down;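 also: cultures grown under basal conditions with no added stressor; test concentration not given here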
# [17] = E. coli acrAB mutant growth effects, primary screen, E. coli filamentation inducers, strain DRC39, OD650, 24 h (AID 1178); conditions: higher = more signal, called active from +8 up or from −8 down;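 also: growth measured as culture turbidity by optical density at 650 nm; test concentration not given here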
# [18] = E. coli acrAB mutant growth effects, primary screen, E. coli filamentation inducers, strain DRC39, OD650, 48 h (AID 1179);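 also: screen aims at cell division blockers that make cells filament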; conditions: E. coli DRC39 delta-acrAB growth, higher = more signal, called active from +8 up or from −8 down
# [19] = RPMI8226 myeloma cell viability, profiling panel, resazurin fluorescence, basal, 24 h, PK04 Diversity Set (AID 1180); conditions: higher = more signal;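 also: RPMI8826 multiple myeloma cell line at 5000 cells per well; test concentration not given here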
# [20] = target: E3 ubiquitin-protein ligase XIAP (Homo sapiens) (UniProt P98170); experiment: XIAP binders, primary screen, biophysical, small-molecule microarray, fluorescence 635 nm (AID 1181); conditions: small-molecule microarray binding, higher = more signal;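 also: score merges 667 nm emission and signal to noise over triplicate slides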
# Chain of E3 ubiquitin-protein ligase XIAP (Homo sapiens) (P98170 whole entry, looked up): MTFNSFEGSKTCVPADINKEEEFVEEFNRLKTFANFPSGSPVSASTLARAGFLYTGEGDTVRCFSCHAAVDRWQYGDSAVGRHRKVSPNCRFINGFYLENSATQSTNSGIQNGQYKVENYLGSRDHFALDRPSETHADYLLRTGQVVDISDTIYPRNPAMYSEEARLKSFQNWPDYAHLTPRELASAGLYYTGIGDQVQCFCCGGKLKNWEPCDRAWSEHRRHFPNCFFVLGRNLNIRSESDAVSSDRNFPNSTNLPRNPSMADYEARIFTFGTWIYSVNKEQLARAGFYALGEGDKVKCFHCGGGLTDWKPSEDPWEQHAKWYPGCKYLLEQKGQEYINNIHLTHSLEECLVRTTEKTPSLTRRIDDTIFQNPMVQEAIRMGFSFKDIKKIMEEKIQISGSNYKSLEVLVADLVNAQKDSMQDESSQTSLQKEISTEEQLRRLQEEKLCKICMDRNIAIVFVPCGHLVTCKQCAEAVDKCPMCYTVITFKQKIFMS
compound,measurement,setting,value
C=CC[C@]1(C(=O)O)N=C(c2ccc(OCCCO)cc2)O[C@H]1c1ccccc1CN=[N+]=[N-],z-score,[1],1.32
same,z-score,[2],-1.06
same,z-score,[3],0.243
same,z-score,[4],0.869
same,z-score,[5],0.293
same,z-score,[6],-0.131
same,z-score,[7],0.0284 (inactive)
same,z-score,[8],-0.57
same,z-score,[9],-0.587
same,z-score,[10],-0.506 (inactive)
same,z-score,[11],0.13
same,z-score,[12],-0.518 (inactive)
same,z-score,[13],-2.6 (inactive)
same,composite z-score,[14],0.381 (inactive)
same,z-score,[15],-0.555 (inactive)
same,z-score,[16],0.363 (inactive)
same,z-score,[17],0.104 (inactive)
same,z-score,[18],0.619 (inactive)
same,z-score,[19],-0.728
same,composite z-score,[20],0.117
Cc1cccc(/C=C/C=O)c1,z-score,[1],0.175
same,z-score,[2],-0.49
same,z-score,[3],0.486
same,z-score,[4],-0.127
same,z-score,[5],-0.46
same,z-score,[6],0.895
same,z-score,[7],0.898 (inactive)
same,z-score,[8],-0.691
same,z-score,[9],-0.313
same,z-score,[10],0.0956 (inactive)
same,z-score,[11],0.033
same,z-score,[12],-2.91 (inactive)
same,z-score,[13],-0.0488 (inactive)
same,composite z-score,[14],-1.16 (inactive)
same,z-score,[15],0.13 (inactive)
same,z-score,[16],-0.181 (inactive)
same,z-score,[17],0.578 (inactive)
same,z-score,[18],0.35 (inactive)
same,z-score,[19],0.387
same,composite z-score,[20],-0.0559
CCCCC(=O)N(Cc1ccccc1F)[C@@H]1CC(C(=O)NCCO)=C[C@H](Oc2c(I)cc(CO)cc2OC)[C@H]1O,z-score,[1],-0.435
same,z-score,[2],1.65
same,z-score,[3],-0.765
same,z-score,[4],0.364
same,z-score,[5],-1.7
same,z-score,[6],0.197
same,z-score,[7],-0.916 (inactive)
same,z-score,[8],-0.325
same,z-score,[9],-0.0648
same,z-score,[10],-0.873 (inactive)
same,z-score,[11],-0.796
same,z-score,[12],-2.51 (inactive)
same,z-score,[13],-0.137 (inactive)
same,composite z-score,[14],-1.63 (inactive)
same,z-score,[15],-0.447 (inactive)
same,z-score,[16],1.65 (inactive)
same,z-score,[17],0.754 (inactive)
same,z-score,[18],0.266 (inactive)
same,z-score,[19],-0.0533
same,composite z-score,[20],0.344
CO[C@H]1O[C@H](CO)[C@@H](OC(=O)Nc2cccc(F)c2)[C@H](OC(=O)Nc2ccccc2-c2ccccc2)[C@@H]1OC(=O)Nc1ccccc1-c1ccccc1,z-score,[1],-2.35
same,z-score,[2],0.63
same,z-score,[3],-1.85
same,z-score,[4],-2.28
same,z-score,[5],-2.37
same,z-score,[6],-0.27
same,z-score,[7],0.827 (inactive)
same,z-score,[8],-0.877
same,z-score,[9],-1.38
same,z-score,[10],-2.79 (inactive)
same,z-score,[11],-1.71
same,z-score,[12],0.664 (inactive)
same,z-score,[13],-2.52 (inactive)
same,composite z-score,[14],-0.59 (inactive)
same,z-score,[15],1.39 (inactive)
same,z-score,[16],2.42 (inactive)
same,z-score,[17],-0.798 (inactive)
same,z-score,[18],0.689 (inactive)
same,z-score,[19],-1.78
same,composite z-score,[20],0.117
